High-throughput results deposited in PubChem by National Center for Advancing Translational Sciences (NCATS).
The sample as a whole holds a higher share of hits than the screen did.
HT1080 IDH1KD tx: kills HT-1080 cells with IDH1 knockdown; 360,000 compounds, 2% hits; HT-1080 IDH1 knockdown viability, ATP luminescence, 48 h; Potency, µM (top dose mostly 46.1 µM), without a hit: at the highest dose activity, negative = toxicity, usual class: cytotoxic;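 note: potency is the fitted concentration of half-maximal effect; 0% = DMSO wells and -100% = cell-free medium wells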
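% activity derives from luminescence (CellTiter-Glo), normalised to DMSO and no-cell wells. HT-1080-IDH1KD cells, 750/well, had 48 h compound exposure at 37 °C.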
HT1080NT lethal: kills 2HG-producing HT-1080-NT fibrosarcoma cells; HT-1080-NT fibrosarcoma viability, CellTiter-Glo ATP luminescence, 48 h; Potency, µM (highest dose often 46.1 µM), for the others: top-dose activity, negative = less viability, most hits filed as cytotoxic; 360,000 compounds, 1.6% hits; AID 686970;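 note: NT is the 2HG producing partner of a matched IDH1 knockdown line; potency is the fitted concentration of half-maximal effect; 0% = DMSO-treated cells and -100% = media-only wells without cells; nearly all actives have a fitted effect of over 55% in size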
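Compounds were tested in concentration-response format on HT-1080-NT cells for 48 hours at 37 degrees C. Cell viability came from CellTiter-Glo luminescence; curves were classified by r2, response magnitude and activity.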
DT40 TDP1 CPT: growth inhibition of DT40 Tdp1-/-;hTDP1 cells with camptothecin (screen for TDP1 inhibitors); chicken DT40 Tdp1-/-;hTDP1 cells + 20 nM CPT, ATP luminescence, 48 h; Potency, µM (doses to about 46.2 µM), inactives show at the top dose activity change, negative = growth inhibition, usual class: inhibitors; 420,000 compounds, 12% hits; AID 686979; note: potency is the fitted concentration of half-maximal effect; nearly all actives have a fitted effect of over 55% in size
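Chicken DT40 Tdp1-/- cells complemented with human TDP1, 400 cells/well, exposed to compounds plus 20 nM camptothecin for at least 48 h at 37 C; viability read as ATP content by CellTiter-Glo luminescence.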
TDP1 cell noCPT: qHTS for Inhibitors of human tyrosyl-DNA phosphodiesterase 1 (TDP1): qHTS in cells in absence of CPT. DT40 Tdp1-/- hTDP1 cells, no CPT, ATP luminescence, 48 h. Potency, µM (series often up to 46.2 µM), for inactives: top-dose activity change, negative = growth inhibition, hits mostly inhibitors. 420,000 compounds, 15% hits; note: potency is the fitted concentration of half-maximal effect; nearly all actives have a fitted effect of over 55% in size
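DT40 Tdp1-/-;hTDP1 cells, no CPT (DMSO vehicle only), 400 cells/well; compounds pin-transferred; ≥48 hr, 37 °C; CellTiter-Glo 30 min RT dark, luminescence read.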
12-LOX inh: ALOX12 (human) lipoxygenase inhibition; P18054; purified 12hLO, xylenol orange hydroperoxide absorbance; Potency, µM (doses to about 108 µM), for the others: at the top dose activity change, negative = inhibition, actives largely listed as inhibitors; 580,000 compounds, 1.1% hits; note: potency is the fitted concentration of half-maximal effect
Target sequence (P18054 whole entry, looked up): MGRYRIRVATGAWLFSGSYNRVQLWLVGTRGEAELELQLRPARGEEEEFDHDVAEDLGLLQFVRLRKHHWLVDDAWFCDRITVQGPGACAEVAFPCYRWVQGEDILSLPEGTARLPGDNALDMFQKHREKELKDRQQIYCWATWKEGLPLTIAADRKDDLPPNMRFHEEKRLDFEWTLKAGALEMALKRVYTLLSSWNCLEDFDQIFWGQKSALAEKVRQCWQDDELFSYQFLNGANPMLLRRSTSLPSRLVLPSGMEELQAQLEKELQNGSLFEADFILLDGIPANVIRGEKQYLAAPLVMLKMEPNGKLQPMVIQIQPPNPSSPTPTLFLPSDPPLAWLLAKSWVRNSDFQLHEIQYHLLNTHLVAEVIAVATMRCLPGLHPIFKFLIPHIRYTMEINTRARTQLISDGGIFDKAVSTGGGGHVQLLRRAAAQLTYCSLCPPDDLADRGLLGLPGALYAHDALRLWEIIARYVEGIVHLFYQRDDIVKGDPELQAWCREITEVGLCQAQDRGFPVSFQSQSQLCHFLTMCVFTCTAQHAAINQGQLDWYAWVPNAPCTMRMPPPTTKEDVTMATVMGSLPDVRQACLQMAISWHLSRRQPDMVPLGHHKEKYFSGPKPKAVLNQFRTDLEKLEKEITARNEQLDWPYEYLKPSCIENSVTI
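Purified human 12hLO at 150 nM in 25 mM Hepes, 0.01% Triton X-100, pH 7.0, preincubated 15 min at room temperature with compound. Reaction started with 40 uM arachidonic acid, 30 min at room temperature. Hydroperoxide measured by Fe-xylenol orange, 573/405 nm absorbance ratio.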
IL1B secr inh: blocks inflammasome-driven IL-1 beta release | THP-1 LPS/ATP IL-1B secretion, AlphaLISA, 16 h; active compounds read low | 360,000 compounds, 4.7% hits | activity change, % at 57.5 µM; in the data active = activity change below about -50%; inconclusive = mostly about -30% to -49%
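THP-1 cells pretreated 1 hr with compounds (up to 57.5 uM final), then stimulated with LPS (250 ng/mL final) plus ATP (1.25 mM final); secreted IL-1B measured by AlphaLISA after 16 hr, decreased signal indicating inhibition.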
Active calls of the source: *; ? = inconclusive; nt = not tested or not shown; ! = not confirmed by another sample; [ ] = dose if it differs, or a comment. Unless noted, calls come from the whole dose curve; as a rule, active = well fitted curve in the direction sought with a large enough effect; inconclusive = small, poorly fitted or top-dose-only effect, or another doubt; inactive = no such curve, though single readings can be large; an effect the other way counts as inactive or inconclusive. Unless noted, % is set by controls: 0 for no effect and ±100 for the full control effect.

SMILES | HT1080 IDH1KD tx | HT1080NT lethal | DT40 TDP1 CPT | TDP1 cell noCPT | 12-LOX inh | IL1B secr inh
Cc1nn(C)c(C(=O)Nc2c(C)nn(Cc3c(F)c(F)c(F)c(F)c3F)c2C)c1Br | 12.2% | 0.8% | 8.2µM* | 3.66µM* | 2.1% | 35.0
Cc1ccc(Nc2nc(-c3ccc(C)cc3C)cs2)cc1 | nt | nt | nt | nt | 6.31µM* | nt
COc1ccc(CNC(=O)N2CCN(c3ccccc3)CC2)cc1 | 8.4% | 12.8% | 4.0% | -6.1% | -2.3% | -13.8
COc1ccc(S(=O)Cc2ccc(C(=O)NCc3cccc(OC)c3OC)o2)cc1 (stereo not drawn) | nt | nt | nt | nt | 15.8% | nt
Cc1nc2c3cc(F)ccc3n(Cc3ccccc3)c2s1 | ? | ? | ? | ? | -19.1% | 110.1
Cc1cccc(Cl)c1NC(=O)N1CCN(c2ccnc3cc(Cl)ccc23)CC1 | -18.0% | -2.2% | ? | 13µM* | 0.0% | -11.1
COc1cc(NC(=S)Nc2cccnc2)cc(OC)c1OC | 7.0%[9.24 µM] | -15.3% | -18.4% | -7.0% | 44.7µM* | 28.5
COc1ccccc1-c1nc(S(=O)(=O)c2ccc(Cl)cc2)c(N2CCCCCC2)o1 | nt | nt | 16.4µM* | 16.4µM* | -1.2% | nt
O=C(c1ccoc1)N(Cc1cccs1)C1CC1 | nt | nt | nt | nt | 8.3% | nt
Cc1ccc(C2Cn3nnc(C(=O)N4CCC(C(=O)NCc5ccccc5Cl)CC4)c3CO2)cc1 (stereo not drawn) | nt | nt | nt | nt | 7.0% | nt
CCCCCC(=O)N1C[C@H](n2cc(C3CC3)nn2)[C@@H](O)C[C@@H]1c1ccccc1 | 15.1% | 6.4% | -28.6% | ? | 6.2% | 12.3
Cc1ccc(C)c(N2CCN(C(=O)C3CCN(c4nc(C)cc(C)n4)CC3)CC2)c1 | ? | ? | 14.6µM* | 11.6µM* | -11.8% | -8.2
O=C1C(=Cc2ccc(Br)o2)C(=O)c2ccccc21 | 9.9% | 7.9% | 23.1µM* | ? | nt | 5.6
COc1ccccc1C1CC(=O)N(Cc2cccc(Cl)c2)c2c1c(C)nn2-c1nc(C)cc(C)n1 (stereo not drawn) | nt | nt | nt | nt | 0.9% | nt
Cc1ccc(Cn2c(C(C)Nc3nc(-c4ccc(F)cc4)cs3)nc3cc(Cl)c(Cl)cc32)cc1 (stereo not drawn) | -3.7% | 0.4% | 29.1µM* | ? | -22.3% | 30.5
COc1cc(OC)c(OC)cc1/C=C/c1cc(C(=O)O)c2ccccc2n1 | 1.4% | 26.1% | 8.9% | -1.5% | -15.8% | 6.3
OC(COC(c1ccccc1)c1ccccc1)CN1CCOCC1 (stereo not drawn) | -11.7% | 0.9% | ? | ? | 3.8% | -2.8
CCN(CC)P(=O)(Nc1ccc(C)cc1Br)c1ccc(N(C)C)cc1NC(=O)c1ccco1 (stereo not drawn) | -9.3% | -10.2% | ? | 16.4µM* | ? | -65.6*
CCOC(=O)C1(CCOc2ccccc2)CCN(Cc2ccccc2O)CC1 | -8.0% | -16.4% | ? | ? | ? | 6.0
Cc1ccccc1CN1CC[C@H](c2nc3ncccc3[nH]2)C1 | nt | nt | nt | nt | 23.9%[176 µM] | nt
COc1ccc(/C=C2\CCC/C(=C\C=N\N(C)C)C2=O)cc1 | -25.2% | -23.8% | ? | ? | ? | -59.2*
O=C(NCCCN1CCCC1)c1ccc2c(Cl)c3c(nc2c1)CCCC3 | 23.1µM* | 18.4µM* | ? | 14.6µM* | -14.8% | nt
COCc1c(C(=O)OCC(=O)c2c(N)n(CC(C)C)c(=O)n(C)c2=O)oc2ccccc12 | -1.1% | -10.7% | 18.4µM* | 20.6µM* | 10.8% | 3.3
CCOc1ccc(-c2cc3c(N4CCC(C(=O)NCc5cccs5)CC4)nccn3n2)cc1 | nt | nt | nt | nt | 18.0% | nt
O=C(Cc1cccs1)N(Cc1cccs1)C1(C(=O)NC2CCCCC2)CCCCC1 | -0.4% | 3.9% | 25.9µM* | 16.4µM* | 0.6% | -52.3*
SMILES | HT1080 IDH1KD tx | HT1080NT lethal | DT40 TDP1 CPT | TDP1 cell noCPT | 12-LOX inh | IL1B secr inh
Cc1cc(NC(=O)CSc2nc(Nc3ccccc3)c3ccccc3n2)no1 | nt | nt | nt | nt | -1.9% | nt
CCN1CCN(C(=O)c2ccc(CSc3ccc(C)cc3)cc2)CC1 | -28.2% | ? | ? | 13µM* | ? | -54.1*
O=C(NCCn1ccnc1)c1ccc(OC2CCN(CCc3ccccc3)CC2)cc1 | nt | nt | nt | nt | 7.6% | nt
O=C(NCC1CCCO1)C(C(=O)c1ccc(F)cc1)n1ccccc1=O (stereo not drawn) | 0.8% | 1.1% | ? | 23.1µM* | ? | -8.0
CC(=O)Nc1ccc(S(=O)(=O)NC2C3(C)CCC(C3)C2(C)C)cc1 (stereo not drawn) | -9.5% | -3.0% | -22.1% | 5.2% | 3.16µM* | 10.7
CCOC(=O)C1CCN(Cc2cnc(Oc3ccc(Cl)cc3C)s2)CC1 | -0.7% | 16.3% | 4.3% | -23.4% | -14.5% | -2.8
N#Cc1ccsc1NC(=O)CSc1ccc2c(c1)OCCCO2 | nt | nt | nt | nt | -4.8% | nt
Cc1oc(-c2cccs2)nc1CC(=O)Nc1ccc(F)cc1Cl | nt | nt | nt | nt | -11.3% | nt
OCCOCCn1c(-c2ccccc2)nc(=S)c2c1CCCC2 | -3.9% | 3.1% | -0.6% | -7.2% | 39.8µM* | 15.8
NC(=O)C1CCN(CC(=O)Nc2ccc(Br)cc2)CC1 | nt | nt | nt | nt | 17.8% | nt
Cc1cccc(NC(=O)NC(C)CCc2ccccc2)c1 (stereo not drawn) | -7.0% | 1.4% | -17.6% | -16.6% | 0.8% | -56.6*
COc1ccc(Cc2c(-c3ccc(F)cc3)nc3ccc(Cl)cn23)c(C)c1 | ? | -19.7% | ? | ? | 28.2µM* | -0.3
Cc1[nH]c(SCC(=O)NCCc2ccccc2)nc1Cc1ccccc1 | nt | nt | nt | nt | -62.9% | nt
CCC(=O)N1CCc2cc(Br)cc(S(=O)(=O)N3CCCC(C(=O)NCc4ccc(C)cc4)C3)c21 (stereo not drawn) | nt | nt | 16.4µM* | 16.4µM* | -21.2% | nt
COC(=O)c1c(-c2cccs2)csc1NC(=O)COc1ccccc1 | nt | nt | 16.4µM* | 20.6µM* | ? | nt
COc1ccc(-c2cn(Cc3ccc(C(=O)c4ccccc4)cc3)nn2)cc1 | ? | ? | 2.06µM* | 7.31µM* | 7.2% | 20.1
O=C(NCCc1ccc(C(F)(F)F)cc1)C1CC2CCCC(C1)C2=O (stereo not drawn) | nt | nt | nt | nt | -5.0% | nt
COc1cccc(N(CC(=O)NCCN2CCOCC2)S(=O)(=O)c2ccccc2)c1 | -0.4% | -4.6% | -0.9% | -8.4% | 6.9% | -5.0
